TGFb inhibitor: qHTS for Inhibitors of TGF-b; HepG2 CAGA-GFP TGF-b/SMAD3 reporter, GFP fluorescence, 18 h; TGF-beta stimulated, 500 pg/mL final; Potency, µM (top dose mostly 46.1 µM), without a hit: at the highest dose activity, negative = inhibition, actives largely listed as inhibitors; 410,000 tested, 1.2% active; further: on the % scale 0 is the no-effect control and ±100 the full control effect; nearly all actives have a fitted effect of over 65% in size
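HEPG2 CAGA-GFP cells (1000/well, DMEM with 1% FBS) were pre-incubated 2 h at 37 degrees C, given compound by pin tool, then stimulated with TGF-beta at 500 pg/mL final for 18 h before per-cell GFP fluorescence imaging.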
HepG2 tox: qHTS for Inhibitors of TGF-b: Cytotox Counterscreen; HepG2 CAGA-GFP viability, ATP luminescence, 18 h; Potency, µM (highest dose often 46.1 µM), for inactives: at the highest dose activity change, negative = cytotoxicity, most hits filed as cytotoxic; 410,000 tested, 0.76% active
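CellTiter-Glo luminescence gave cytotoxicity after 18 hours at 37 degrees C. The cells were HepG2 CAGA-GFP in 1% FBS DMEM, stimulated with 500 pg/mL TGF-beta after compound addition. %Activity was normalised to no-cell wells (complete cell-killing) and DMSO (no toxicity), and curves were fitted and classified.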
HT1080NT lethal: qHTS for induction of synthetic lethality in tumor cells producing 2HG: qHTS for the HT-1080-NT fibrosarcoma cell line. Potency, µM (series often up to 46.1 µM), for inactives: at the top dose activity, negative = less viability, hits mostly cytotoxic. 360,000 tested, 1.6% active. HT-1080-NT fibrosarcoma viability, CellTiter-Glo ATP luminescence, 48 h;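 further: NT is the 2HG producing partner of a matched IDH1 knockdown line; 0% = DMSO-treated cells and -100% = media-only wells without cells; nearly all actives have a fitted effect of over 55% in size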
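Viability by CellTiter-Glo luminescence after 48 h compound exposure at 37C of HT-1080-NT cells (750/well, RPMI, 5% FBS). % activity scaled between DMSO wells and medium-only wells, then curve-fitted and categorized by curve class.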
KB-3-1 tox: qHTS assay for MDR1-selective chemotherapeutics: Primary screen using the parental adenocarcinoma cell KB-3-1. AID 1347075, 2019. Potency, µM (top dose mostly 46.1 µM), actives largely listed as cytotoxic. 400,000 tested, 1.4% active. KB-3-1 viability, CellTiter-Glo ATP luminescence, 72 h; further: on the % scale 0 is the no-effect control and ±100 the full control effect; nearly all actives have a fitted effect of over 60% in size
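Cells are dispensed, compounds pinned in, plates held at 37 °C for 72 h, then CellTiter-Glo is added and luminescence read after 10 minutes. Cell line: parental KB-3-1 in phenol-red-free DMEM, 10% FBS.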
HT1080 IDH1KD tx: qHTS for induction of synthetic lethality in tumor cells producing 2HG: qHTS for the HT-1080-IDH1KD cell line; HT-1080 IDH1 knockdown viability, ATP luminescence, 48 h; Potency, µM (top dose mostly 46.1 µM), for inactives: at the highest dose activity, negative = toxicity, actives largely listed as cytotoxic; 360,000 tested, 2% active;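 further: 0% = DMSO wells and -100% = cell-free medium wells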
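% activity derives from luminescence (CellTiter-Glo), normalised to DMSO and no-cell wells. HT-1080-IDH1KD cells, 750/well, had 48 h compound exposure at 37 °C.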
KB-V1 cytotox: qHTS assay for MDR1-selective chemotherapeutics: Primary screen using the drug-selected MDR subline cells KB-V1 | KB-V1 MDR cells viability, CellTiter-Glo, 72 h | Potency, µM (doses to about 46.1 µM), usual class: cytotoxic | 400,000 tested, 3.4% active | AID 1347076, 2019; further: on the % scale 0 is the no-effect control and ±100 the full control effect; nearly all actives have a fitted effect of over 60% in size
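Compound-treated KB-V1 multidrug-resistant cells, 72 h, 37 degrees C; viability by CellTiter-Glo. Fitted qHTS curves give the values.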
* hit, by the source's call; i = inactive; ? = inconclusive; . = no result given; ! = a repeat was not active; [ ] = another dose, or the depositor's remark. Shown are actives, neighbours in structure and some others; about 6.6% of the full set was active somewhere. The call rests on the fitted dose curve; in most records, active means well fitted curve in the direction sought with a large enough effect; inconclusive means small, poorly fitted or top-dose-only effect, or another doubt; inactive means no such curve, though single readings can be large; an effect the other way counts as inactive or inconclusive. Potency means the concentration at half of the fitted maximal effect.

SMILES	TGFb inhibitor	HepG2 tox	HT1080NT lethal	KB-3-1 tox	HT1080 IDH1KD tx	KB-V1 cytotox
COc1cc2c(cc1OC)C(C)N(C(=O)Nc1cc(C)cc(C)c1)CC2 (centres undefined)	-22%	-17%	6.5µM*	?	7.3µM*	6.5µM*
C[C@H]1O[C@@H](O[C@H]2[C@@H](O)C[C@H](O[C@H]3[C@@H](O)C[C@H](O[C@H]4CC[C@@]5(C)[C@H](CC[C@@H]6[C@@H]5C[C@@H](O)[C@]5(C)[C@@H](C7=CC(=O)OC7)CC[C@]65O)C4)O[C@@H]3C)O[C@@H]2C)C[C@H](O)[C@@H]1O	?	-56%	0.23µM*	0.18µM*	0.037µM*	0.41µM*
Cc1cc(C)c2nc(Cl)c(C3NC(=O)c4ccccc4N3)cc2c1 (centres undefined)	-1%	-12%	0%	i	4%	i
Cc1c(N)cc[n+](CC(=O)c2ccccc2)c1C	0%	-68%	-9%	5.2µM*	?	?
CN(C)S(=O)(=O)c1ccc(SCC(=O)Nc2cccc(S(=O)(=O)N3CCCC3)c2)nc1	-13%	-35%	1%	i	0%	i
O=C(NCc1ccccc1)c1cccc(COc2cc(Cl)ccc2Cl)c1	0%	-2%	-8%	i	-21%	21µM*
NNC(=O)c1[nH]c2ccc(Br)cc2c1-c1ccccc1	?	-27%	9.2µM*	?	15µM*	?
NC(=O)c1sc2nc3c(c(-c4ccc(Cl)cc4)c2c1N)CCCC3	?	-19%	?	?	?	2.9µM*
CCOc1ccccc1CNC(=O)CSc1n[nH]c(-c2ccccc2)n1	?	-30%	.	i	.	i
CCN(Cc1ccccc1)c1ccccc1	-1%	-12%	0%	i	4%	i
O=C(NCCO)c1cccc(Nc2nc(-c3ccccc3)c3cc(Cl)ccc3n2)c1	?	-42%	?	i	?	16µM*
Nc1ccc(/C=C/C(=O)c2ccco2)cc1	-1%	-15%	12%	i	1%	i
CCCn1c(SCC(=O)Nc2ccccc2C(=O)OC)nc2c1c(=O)n(C)c(=O)n2C	0%	3%	9%	i	2%	5µM*
CCCCNC(=O)CSc1nnc(C)c2c(C)n(-c3ccccc3)nc12	?	-19%	.	i	.	i
COc1ccc(/C(C)=N/Nc2ncc(Cl)cc2Cl)c(O)c1	-26%	-36%	4.6µM*	i	?	?
CC(C)c1nn2c(=O)cc(COC(=O)c3ccc(NC(=O)C4CCCCC4)cc3)nc2s1	6%	-1%	.	.	.	.
COc1ccc(Nc2cc(C)nc3ncnn23)cc1	-1%	11%	24%	i	13%	i
Cc1ccc(NS(=O)(=O)c2ccc3c(c2)[C@H]2C=CC[C@H]2[C@@H](c2ccc(F)cc2)N3)cc1C	8.9µM*	-22%	.	i	.	i
Cc1cc(OCC(O)CNC(C)c2ccccc2)ccc1C(C)C (centres undefined)	?	-116%	23µM*	?	18µM*	16µM*
Cc1ccc(CN2CCN(CCCn3cnc4c(OCc5ccccc5)ncnc43)CC2)cc1	?	-35%	-4%	i	-20%	i
Cc1ccccc1OCC(=O)Nc1ccc2nc(SCC(N)=O)sc2c1	-4%	-19%	.	i	.	i
CCc1cc(=O)oc2cc3occ(C)c3cc12	-1%	-19%	6%	i	5%	?
CCC(C)OC(=O)c1[nH]c2c(c1C)C(=O)CC(c1ccc(N(C)C)cc1)C2 (centres undefined)	-25%	-15%	?	?	23µM*	?
O=C(Cn1c(=O)oc2cc(S(=O)(=O)N3CCCCC3)ccc21)Nc1cccc(Cl)c1	?	-26%	.	i	.	i
CCC(C)NCCOc1ccc(C(C)(C)c2ccccc2)cc1 (centres undefined)	-3%	-20%	18µM*	?	?	?
SMILES	TGFb inhibitor	HepG2 tox	HT1080NT lethal	KB-3-1 tox	HT1080 IDH1KD tx	KB-V1 cytotox
Cc1cc(C)n(CC(=O)NNC(=O)COc2ccc(Br)cc2F)n1	3%	-17%	0%	i	1%	i
COc1ccc(C(=O)N/C(=C\c2cccc3ccccc23)C(=O)N2CCN(C)CC2)cc1OC	12%	-9%	-27%	i	-5%	i
COc1ccccc1CNc1nc(Nc2ccc(C)cc2C)c2sccc2n1	?	-49%	21µM*	?	23µM*	?
CC(=O)c1ccc(C(=O)N2CCCC(C(=O)c3cc(F)ccc3F)C2)s1 (centres undefined)	5%	-10%	0%	i	1%	i
Cc1csc2nc(-c3cccc(NC(=O)c4ccccc4F)c3)cn12	-2%	-51%	.	i	.	i
CCOC(=O)C1(CCc2ccccc2)CCN(Cc2ccc(OC)cc2)CC1	-10%	-1%	-14%	i	-2%	i
Cc1nn(-c2ccccc2)c(C)c1C(=O)OCC(=O)Nc1ccccc1	2%	-13%	1%	i	-14%	10µM*
COc1ccc(-c2cn[nH]c2-c2ccc(OCC(=O)NN)cc2O)cc1	1%	-3%	-14%	i	-8%	?
CCCCOc1ccc(C)cc1CN(CCO)CCO	-1%	-8%	-12%	i	-1%[9.24 µM]	i
CCOC(=O)c1ccc(N2C(=O)c3n[nH]c(-c4ccco4)c3C2c2ccc(C(=O)OC)cc2)cc1 (centres undefined)	?	-39%	.	?	.	?
COc1ccc(/C=C(/C(=O)c2cccs2)N2C=CC=CC2=C(C#N)C#N)cc1	?	11µM*	?	i	?	i
CC1=CC(=O)C=C(C)C1=NOS(=O)(=O)c1ccccc1	?	-112%	?	?	21µM*	?
CNc1oc(-c2cccc3ccccc23)nc1C#N	-4%	6%	2%	i	-2%	i
COc1cccc(Cn2c(=O)c3ccccc3n3nc(C)cc23)c1	-4%	3%	-27%	?	-26%	21µM*
c1ccc(-c2ccc(-c3csc4ncnc(Sc5nnnn5-c5ccccc5)c34)cc2)cc1	?	-11%	.	i	.	i

High-throughput results from PubChem.
